SENP8 block-1: SENP8 (human) protease inhibition; Q96LD8; recombinant SENP8, Nedd8 substrate fluorescence; inhibition, % at 20 µM; 360,000 tested, 0.64% active; in the data active = inhibition mostly above about 40%, no sharp cut-off; inactive = mostly below about 27%
SENP6 block: blocks the human protease SENP6; 330,000 tested, 1.8% active; Q9GZR1; Recombinant SENP6 catalytic domain, aminoluciferin luminescence; inhibition, % at 10 µM;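 active = inhibition above about 50% at the single tested dose, limit read from the data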;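 note: plate controls were DMSO wells with enzyme for no effect and DMSO wells lacking enzyme for full effect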
Target sequence (Q9GZR1 628-1112 limits assumed): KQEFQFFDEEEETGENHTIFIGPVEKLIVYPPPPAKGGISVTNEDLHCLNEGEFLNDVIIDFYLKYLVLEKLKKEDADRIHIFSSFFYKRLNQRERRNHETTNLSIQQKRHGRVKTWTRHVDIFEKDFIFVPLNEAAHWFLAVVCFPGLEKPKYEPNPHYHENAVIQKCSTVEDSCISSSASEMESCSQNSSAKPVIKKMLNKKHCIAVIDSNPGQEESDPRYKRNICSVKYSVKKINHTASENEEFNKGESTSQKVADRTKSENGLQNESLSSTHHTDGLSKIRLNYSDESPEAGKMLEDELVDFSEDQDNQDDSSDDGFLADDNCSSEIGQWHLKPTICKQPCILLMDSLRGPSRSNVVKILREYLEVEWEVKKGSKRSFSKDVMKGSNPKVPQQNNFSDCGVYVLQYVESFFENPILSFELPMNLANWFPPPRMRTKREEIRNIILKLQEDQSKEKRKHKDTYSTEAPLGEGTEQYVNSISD
Platelet DG rel: platelet dense granule release activity; human platelet-rich plasma, SFLLRN dense granule ATP release, luminescence; inhibition, %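 (compounds screened at 7.5 µM in platelet-rich plasma)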; 300,000 tested, 0.22% active; AID 1663;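 active = mean replicate score, as percent of positive control, at or above 50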
SENP7 block: blocks the human protease SENP7 | Q9BQF6 | inhibition, % at 5 µM | recombinant SENP7, Z-RLRGG-aminoluciferin luminescence, 40 min | 330,000 tested, 1.5% active;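 active = inhibition above about 50% at the single test dose, limit read from the data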;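 note: plate controls were DMSO with enzyme for no effect and no enzyme buffer wells for full effect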
SENP8 block-2: SENP8 protease inhibition. Q96LD8. purified SENP8, Z-RLRGG-aminoluciferin cleavage, luminescence. inhibition, % at 10 µM. 330,000 tested, 1.2% active. AID 2540; in the data active = inhibition above about 50%
HSP90 refold inh: inhibitors of HSP90 luciferase refolding in rabbit reticulocyte lysate; luciferase refolding luminescence, 3 h; inhibition, % at 5.6 µM; 290,000 tested, 0.91% active; AID 1789;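 active = inhibition above the screen-wide mean plus 3 SD, computed separately per campaign, cut at about 16% in these data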;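 note: 0% = DMSO wells and 100% = 60 µM geldanamycin wells; inhibitors lower the luminescence because luciferase stays unfolded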
SENP8 conf: confirmation of human SENP8 protease inhibitors; shares compounds with SENP8 block-1; purified SENP8, Nedd8-AMC/pro-Nedd8 cleavage fluorescence, 30 min; inhibition, % at 25 µM; 1,400 tested, 15% active; in the data active = inhibition mostly above about 39%, no sharp cut-off; inactive = mostly below about 34%
The depositor's hits bear a star; nt = no result given. This is a sample that favours compounds with a hit; in the whole collection about 2.8% have one here.

SMILES | SENP8 block-1 | SENP6 block | Platelet DG rel | SENP7 block | SENP8 block-2 | HSP90 refold inh | SENP8 conf
COc1ccc([N+](=O)[O-])cc1NC(=O)C(C)N1CCN(C(=O)c2ccco2)CC1 (stereo not given) | 38* | -13 | 9 | -9 | 0 | -1 | 16
COc1ccc(O)cc1 | 48* | -1 | nt | -2 | 7 | nt | 6
CC(C)NC(=O)c1cc(C2CCCCN2C(=O)OCCF)on1 (stereo not given) | -3 | nt | nt | nt | nt | nt | nt
CCOC(=O)[C@]12CCCC=C1N(Cc1ccc3c(c1)OCO3)C(=O)[C@H](CC(=O)N1CCN(C(=O)C3CC3)CC1)C2 | 5 | nt | nt | nt | nt | nt | nt
Cc1ccoc1C(=O)NCCCNC(=O)c1occc1C | 62* | -4 | 4 | -1 | 1 | 0 | 82*
O=c1c2ccccc2c(C=NCCc2ccccc2)c(O)n1Cc1ccccc1 | 47* | 6 | 6 | 21 | 26 | -2 | 51*
CCSc1nnc(NC(=O)CSc2nnc(C)c(=O)n2N)s1 | 16 | -22 | -1 | -6 | -5 | -3 | nt
O=C1c2ccccc2C(=O)N1c1ccccc1 | 42* | nt | nt | nt | nt | nt | 4
CC(=O)N1CCN(C(=O)CCC(=O)O)CC1 | 54* | -24 | -28 | 11 | -1 | 11 | 23
Cc1cc(-c2ccc(C)c(S(=O)(=O)Nc3cc(C)on3)c2)on1 | 12 | -6 | -6 | 12 | 5 | -1 | nt
N#Cc1cnn2c(-c3cccc([N+](=O)[O-])c3)ccnc12 | -289 | -1 | nt | 3 | 4 | nt | nt
CC1(C(=O)NCc2cccc(C(F)(F)F)c2)CCN1C1Cc2ccccc2C1 (stereo not given) | 29 | nt | nt | nt | nt | nt | nt
Cc1ccc(C)c(N=Nc2ccc(O)c3ncccc23)c1 | 34 | 4 | 2 | -1 | 0 | 2 | nt
COc1ccccc1CC(=O)NNC(=O)c1ccco1 | 14 | -32 | 9 | 0 | 1 | 0 | nt
O=C1NC(C2CC3C=CC2C3)Nc2ccccc21 (stereo not given) | -461 | nt | nt | nt | nt | nt | nt
COc1ccc(CNC(=O)c2ccc(CS(=O)(=O)c3ccc(Br)cc3)o2)cc1 | 13 | 9 | 0 | -2 | -2 | -8 | nt
O=C(Nc1ccc(S(=O)(=O)N2CCCC2)cc1)c1cccc(OC(F)F)c1 | -2 | -2 | -12 | -1 | 0 | nt | nt
NC(=O)CC(NC(=O)c1ccccc1)c1ccc(NC2CCCC2)c([N+](=O)[O-])c1 (stereo not given) | 41* | 3 | 7 | 3 | 4 | nt | 24
COc1ccc(CCC(C)NC2CCCCCCC2)cc1 (stereo not given) | 49* | -53 | -8 | 1 | -3 | 0 | -7
COc1ccc(CCNC(=O)CCC(=O)N2CCN(S(=O)(=O)c3ccc(Cl)cc3)CC2)cc1OC | 44* | -17 | -6 | -5 | 2 | -8 | 8
CN(C(=O)COC(=O)C1CCN(S(=O)(=O)c2ccc3c(c2)OCCO3)CC1)C1CCS(=O)(=O)C1 (stereo not given) | -2 | -10 | 14 | -7 | 17 | nt | nt
CC(c1ccon1)N(C)C(=O)c1cccc(OC2CCN(S(C)(=O)=O)CC2)c1 (stereo not given) | 9 | nt | nt | nt | nt | nt | nt
CSCC[C@H](NC(=O)N1CCn2c1nc1ccccc12)C(=O)N[C@H](Cc1ccccc1)C(=O)O | 49* | -1 | -4 | 12 | 1 | -3 | 9
CC(C)C1NCCc2c1sc1ccccc21 (stereo not given) | 43* | 4 | -6 | 0 | -2 | nt | -8
CCN(CC)S(=O)(=O)c1ccc(N/N=C/c2ccccc2OCC(=O)O)c([N+](=O)[O-])c1 | 51* | 3 | -2 | 4 | 6 | 3 | 25
SMILES | SENP8 block-1 | SENP6 block | Platelet DG rel | SENP7 block | SENP8 block-2 | HSP90 refold inh | SENP8 conf
COc1cccc(NC(=O)CN(C)C(=O)C(C)Sc2ccccc2)c1 (stereo not given) | 14 | 0 | nt | -6 | 8 | nt | nt
COc1ccccc1S(=O)(=O)N(C)C[C@@H]1OCc2cnnn2CCCC(=O)N([C@H](C)CO)C[C@@H]1C | 11 | nt | nt | nt | nt | nt | nt
COC(=O)CCCC1=CC2=CC(=O)C(C)(OC(=O)c3cccs3)C(=O)C2=CN1CCCCO (stereo not given) | 53* | 15 | -15 | 2 | 7 | nt | 56*
CCCCC1Cc2[nH]c(=S)[nH]c(=O)c2C(C(C)C)O1 (stereo not given) | 19 | nt | nt | nt | nt | nt | nt
O=c1cc(-c2ccc(O)c(O)c2)oc2cc(O)cc(O)c12 | 32 | 6 | -1 | -7 | 13 | nt | nt
Cn1c(NNC(=O)c2c(F)cccc2F)cc(=O)n(C)c1=O | 48* | -10 | -9 | 7 | 6 | 4 | 48*
COC/C=C/C1=CC2=CC(=O)C(C)(OC(=O)c3cnc4ccccc4n3)C(=O)C2=CN1C1CC1 (stereo not given) | 52* | 20 | 1 | 4 | -4 | nt | 53*
CCCn1c(=C(C#N)C#N)s/c(=C2\C=Cc3ccccc3N2CC)c1=O | 52* | nt | nt | nt | nt | 3 | 10
O=C(CCN1C(=O)C2CCCCC2C1=O)N1CCN(S(=O)(=O)c2ccccc2)CC1 (stereo not given) | 9 | -7 | 1 | 1 | -12 | nt | nt
CCOc1ccc(OCCCCN2CCCC2)cc1 | 42* | -12 | 3 | 4 | 3 | 2 | 11
Cn1cccc1CNC(=S)Nc1ccccc1Cl | 40* | -16 | -1 | -8 | -4 | -2 | 13
CCNC(=O)O/N=C1\CCCCC1c1ccc([N+](=O)[O-])cc1[N+](=O)[O-] (stereo not given) | 41* | 15 | -1 | 3 | 2 | 3 | 48*
CCN(CC)S(=O)(=O)c1ccc(N2CCOCC2)c(NC(=O)C(=O)c2c(-c3ccccc3)cc3ccccn23)c1 | 75* | 7 | -4 | 6 | 3 | 1 | 21
COc1ccc(Cc2cc(NCc3ccccc3)c3ncn(C(C)C)c3c2)cc1 | 12 | -2 | nt | 3 | 5 | nt | nt
CC1CCN(c2ccc(NC(=S)NC(=O)c3ccco3)cc2)CC1 | 42* | -17 | -2 | -8 | -6 | -3 | 12
Cc1ccc(C=Nc2ccc(N(C)C)cc2)o1 | 45* | 11 | 6 | 14 | -33 | -1 | 14
O=C(O)c1ccccc1S(=O)(=O)NCC(O)COC1CCCCC1 (stereo not given) | 43* | -18 | -3 | -7 | -13 | 3 | 2
Cc1nc2ccccc2n1/N=C/c1ccc([N+](=O)[O-])o1 | 42* | 19 | 0 | 2 | 14 | 2 | 47*
COc1ccc(Cc2nnc(SCC(=O)NC3(C#N)CCCCC3)n2N)cc1 | 11 | -13 | -16 | -6 | -11 | nt | nt

Screening results (PubChem)
